Results on 45 compounds are retold here after PubChem BioAssay AID360 (National Center for Advancing Translational Sciences (NCATS), 2006).

Each structure is given as a SMILES string. In all, about 48,000 compounds went through this assay and about 550 (1.1%) were called active. Roughly 4% stayed inconclusive and do not appear here. The sample holds actives, similar compounds and a random draw of the others, so the mix is not that of the screen. Rule as the data show it: active = potency below about 15 µM; inconclusive = mostly about 16 µM to 33 µM; inactive = weaker than that. A value given as a limit tells only on which side of the number the result lay.
Potency is read from the fitted curve at half-maximal effect.

Lysosomal acid glucosylceramidase (Homo sapiens), sequence (P04062 whole entry, looked up): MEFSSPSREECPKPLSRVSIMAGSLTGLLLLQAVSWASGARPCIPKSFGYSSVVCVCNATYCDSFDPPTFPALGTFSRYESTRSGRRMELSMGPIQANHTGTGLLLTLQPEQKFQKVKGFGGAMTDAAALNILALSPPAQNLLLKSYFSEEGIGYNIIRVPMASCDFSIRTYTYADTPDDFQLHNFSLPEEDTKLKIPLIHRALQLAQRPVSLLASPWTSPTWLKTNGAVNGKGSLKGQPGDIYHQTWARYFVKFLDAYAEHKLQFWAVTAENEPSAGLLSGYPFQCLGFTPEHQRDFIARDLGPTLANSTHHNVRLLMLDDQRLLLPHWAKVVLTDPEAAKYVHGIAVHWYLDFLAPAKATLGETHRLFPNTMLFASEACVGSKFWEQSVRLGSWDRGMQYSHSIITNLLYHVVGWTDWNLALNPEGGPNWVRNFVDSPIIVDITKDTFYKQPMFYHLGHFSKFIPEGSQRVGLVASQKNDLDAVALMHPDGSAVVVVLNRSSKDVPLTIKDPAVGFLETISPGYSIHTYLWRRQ

The experiment has as its target Lysosomal acid glucosylceramidase (Homo sapiens) (UniProt P04062). The experiment can be described thus: Glucocerebrosidase.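 Also: the screen sought inhibitors.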 As to conditions: purified enzyme, resorufin glucoside fluorescence (screen aimed at inhibitors), 20 min. The method, boiled down: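 Wild-type enzyme at 0.2 nM final in 50mM citric acid/KH2PO4, 10mM sodium taurocholate, 0.01% tween-20, pH 5.9, with resorufin beta-D-glucopyranoside at 30 uM final. Compounds titrated, 20 min at RT, red fluorescence read; AC50 from titration.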
Regarding `COC(=O)c1c(NC(=O)CSc2nc3c(c(=O)n(C)c(=O)n3C)n2C(C)C)sc(C)c1C`, the Potency was > 76.9 µM (inactive). The value for `Cc1ccc2c(NC(=O)C3CC3)cccc2n1` was > 76.9 µM (inactive). For `O=C(CS(=O)(=O)Cc1ccccc1)NCC1CCCO1` (stereo not given) the value was > 76.9 µM (inactive); for `Cc1ccc2nc(S(=O)(=O)O)[nH]c2c1`, > 76.9 µM (inactive); for `Cc1cccc2cc(C#N)c(N3CCCC3)nc12`, > 76.9 µM (inactive). For `O=C(NCCCN1CCOCC1)c1cc(-c2ccc(Cl)cc2)on1` the value was > 76.9 µM (inactive); for `CCOC(=O)CSc1nnc(-c2ccco2)n1C`, > 76.9 µM (inactive). Consider `Cc1ccc(S(=O)(=O)N2CCC(C(=O)N[C@@H](C)C(=O)NCc3ccccc3)CC2)cc1`, for which the Potency was > 76.9 µM (inactive). The value for `Cc1cccc(-n2c(N)cc(=O)nc2SC(C)C(=O)NC2CCCCC2)c1` (stereo not given) was > 76.9 µM (inactive); that for `CC(C)CCNc1nc(N2CCCC2)c2c(c1C#N)CCN(C)C2` was 12.7 µM (active). For `CC(Oc1ccc(Cl)cc1)C(=O)Nc1ncccn1` (stereo not given) the value was > 76.9 µM (inactive).

Turning to `COCCCn1c(CCC(=O)O)ccc1-c1ccc(F)cc1`, the Potency is > 76.9 µM (inactive). The value for `COC(=O)c1ccc2c(=O)n(CC3CCCO3)c(=S)[nH]c2c1` (stereo not given) was > 76.9 µM (inactive); that for `CCn1c2c(c3ccc(OC)cc31)CCCC2=O` was > 76.9 µM (inactive); that for `CC1(C)Oc2ccc(C(=O)N3CCOCC3)cc2N(CC(=O)Nc2ccccc2)C1=O` was > 76.9 µM (inactive). For `Cc1ccc(S(=O)(=O)N2CCN(C(=O)CCC(=O)NC3CCCc4ccccc43)CC2)cc1` (stereo not given) the value was > 76.9 µM (inactive); for `COC(=O)C(CC(=O)Nc1cc(C)ccc1C)Nc1ccccc1OC` (stereo not given), > 76.9 µM (inactive); for `CC(Sc1nncn1C)C(=O)Nc1ccccc1-c1ccccc1` (stereo not given), > 76.9 µM (inactive). For `O=C(Cn1c(-c2ccccn2)nc2ccccc21)NCCN1CCOCC1` the value was > 76.9 µM (inactive).

For the compound `COc1ccc(CCn2c(-c3ccco3)nc3nc4ccccc4nc32)cc1OC`, the Potency was > 76.9 µM (inactive). For `Cc1ccc(C2(c3ccc(C)cc3)NC(=O)N(Cc3c(C)noc3C)C2=O)cc1` the value was > 76.9 µM (inactive); for `CCOc1ccc(NC(=O)N2CCN(CC)CC2)cc1`, 11.1 µM (active); for `CSc1ncccc1C(=O)OCC(=O)N1CCOCC1`, > 76.9 µM (inactive).

As for `CCOc1ccccc1C1C(C(=O)OC)=CN(C)C=C1C(=O)OC`, the Potency is > 76.9 µM (inactive). For `C=CCn1c(C(C)NC(=O)CC)nc2ccccc21` (stereo not given) the value was > 76.9 µM (inactive); for `O=C(Nc1ccon1)c1cccc(Cl)c1`, > 76.9 µM (inactive); for `O=C(C1=C(O)C(=O)N(Cc2ccccc2)C1c1cccnc1)c1ccco1` (stereo not given), > 76.9 µM (inactive). For `CCC(c1nnnn1Cc1ccccc1)N(Cc1cc2cc(OC)ccc2[nH]c1=O)CC1CCCO1` (stereo not given) the value was > 76.9 µM (inactive); for `Cc1ccc(CNC(=O)CCCNC(=O)c2ccc(Cl)cc2)n1C`, > 76.9 µM (inactive); for `COc1ccc(Cl)cc1NC(=O)C1CC(=O)N(c2ccc(F)cc2)C1` (stereo not given), > 76.9 µM (inactive). For `Cc1ccccc1OCC(=O)Nc1ccc(N2CCN(C(=O)C(C)C)CC2)c(Cl)c1` the value was 2.17 µM (active); for `CCC(=O)N(Cc1cc2cc(OC)ccc2[nH]c1=O)c1ccccc1C`, > 76.9 µM (inactive); for `CCCCN(C)C(=O)C1CCN(Cc2ccccn2)CC1`, > 76.9 µM (inactive). With `CC1(C)CC(=O)C=C(NCCCN2CCCC2=O)C1`, the Potency was > 76.9 µM (inactive). For `Cc1noc(C)c1COC(=O)Cn1c(C)nc2ccccc21` the value was > 76.9 µM (inactive); for `Cc1noc(C)c1C(=O)NC(C)c1ccc2c(c1)OCO2` (stereo not given), > 76.9 µM (inactive); for `CC(=O)N1CCC(C(=O)Nc2nc(-c3ccccc3)ns2)CC1`, 7.19 µM (active). The value for `COc1ccc(C2C(C(=O)Nc3ccccc3OC)=C(C)Nc3nnnn32)c(OC)c1` (stereo not given) was > 76.9 µM (inactive); that for `COc1c(C)cccc1C(=O)Nc1cc(Cl)ccc1N1CCOCC1` was > 76.9 µM (inactive); that for `Cc1ccc(C)n1-c1ccncc1` was > 76.9 µM (inactive). For `Fc1ccc(-c2nnc3sc(-c4ccc5c(c4)OCO5)nn23)cc1` the value was > 76.9 µM (inactive).

For `COc1ccc(C2C3=C(CC(C)(C)CC3=O)Oc3ncn4nc(-c5cccnc5)nc4c32)cc1OC` (stereo not given), the Potency is > 76.9 µM (inactive). Turning to `Cc1ccc(NC(=O)Cn2nc(C)c3ccccc3c2=O)c(C)c1`, the Potency is > 76.9 µM (inactive). For `COCc1nnc(NC(=O)CS(=O)(=O)Cc2ccccc2)s1` the value was > 76.9 µM (inactive); for `O=C(Cn1c(=S)nc2ccccn21)N1CCc2ccccc2C1`, > 76.9 µM (inactive).
